Laboratory results as given in PubChem BioAssay AID624296 (National Center for Advancing Translational Sciences (NCATS), 2012).
About 9,900 (2.8%) of roughly 350,000 compounds were called active. About 15% were inconclusive and are not listed. Shown is part of a subset that was picked to be rich in actives. Unmarked numbers belong to inactive results. Calls come from the whole dose curve; as a rule, active = well fitted activation curve with a large enough effect; inconclusive = small, poorly fitted or top-dose-only effect; inactive = no such curve, though single readings can be large or run the other way.

Experiment: A quantitative high throughput screen for small molecules that induce DNA re-replication in MCF 10a normal breast cells. For activity, positive = re-replication: % of control where 0% means no effect. Note: nearly all actives have a fitted effect of over 50% in size.
Details: MCF 10A DNA re-replication, Hoechst nuclear intensity, 48 h; series mostly up to 46.1 µM; activity, positive = re-replication: at the top concentration
From the text: H Molecular Libraries Probe Production Network [MLPCN]
NIH Chemical Genomics Center [NCGC]
Assay Provider: Melvin DePamphilis, NICHD, NIH
Eukaryotic cells normally restrict genome duplication to once per cell division. When this process is aberrant, DNA re-replication occurs when cells reinitiate DNA replication before the first round of replication is complete. DNA re-replication induces the DNA damage response, arrests cell proliferation, and triggers apoptosis. The cell cycle components cyclin A, Cdt-1, Cdc6 and geminin are critical regulators of this process and their misregulation results in DNA re-replication in normal and cancer cells. To identify compounds that induce re-replication in normal cells, an image-based assay was used to measure DNA content of nuclei, as detected by the fluorescent DNA binding dye, Hoechst. Cell nuclei were imaged by a fluorescence scanning plate imager and compounds that induce DNA re-replication were identified by the increase of nuclei with elevated fluorescence intensity
For screening, 250 cells in 5 uL/well were dispensed into black clear 1536-well plates (Aurora) using a solenoid-based dispenser. Following transfer of 23 nL compound or DMSO vehicle by a pin tool, the plates were incubated 48 hr at 37 C and 5% CO2. After addition of 1 uL/well Hoescht stain, the plates were incubated 40 min at 37 C, 5% CO2 and total intensity of fluorescent objects (nuclei) were enumerated by an Acumen Explorer Ex3 (TTP LabTech) fluorescence scanning plate imager (405 nm excitation, 500-530 nm emission).
Keywords: NIH Roadmap, MLPCN, MLI, MLSMR, qHTS, NCGC, DNA replication, cancer
Potency is the fitted concentration of half-maximal effect.

Row | Compound | activity, positive = re-replication | Potency
1 | COc1ccccc1C(=O)N1CC2(C)CC1CC(C)(C)C2 (centres undefined) | 5.95% | –
2 | NC(=O)NCCCC(=O)O | 2.9% | –
3 | COc1ccc(CCNC(=O)COC(=O)c2cnc(Cl)c(Cl)c2)cc1 | 8.58% | –
4 | COc1ccc(OC)c(NC(=O)CCN2CCC(C)CC2)c1 | – | 5.17 µM (active)
5 | Cc1ccc(C)c(OCC(=O)NNC(=O)C2CCC2)c1 | -1.95% | –
6 | O=C(COC(=O)Cc1ccc([N+](=O)[O-])cc1)NC1CCCCCC1 | -3.78% | –
7 | COc1ccc(S(=O)(=O)N2C[C@H]3CON(C)[C@H]3C[C@H]2c2cccc(Br)c2)cc1 | -1.8% | –
8 | COc1ccc(C2CC(=O)Nc3cc(C)c(C)cc32)c(OC)c1OC (centres undefined) | 0.878% | –
9 | OC1CCCN(c2ncnc3c2nnn3Cc2c(F)cccc2Cl)C1 (centres undefined) | – | 16.4 µM (active)
10 | CNC(=S)NNC(=O)c1oc2nc(-c3ccccc3)cc(-c3ccco3)c2c1N | 21.2% | –
11 | CC(=O)c1c(N2CCOCC2)nc(=S)n(-c2cc(C)ccc2C)c1C | – | 1.3 µM (active)
12 | Cc1cccc(C(=O)N[C@H](C(=O)NCc2cccs2)C(C)C)c1 | 1.53% | –
13 | CCOC(=O)C1(Cc2cccc(OC)c2)CCN(C(C)COC)CC1 (centres undefined) | 11.2% | –
14 | Cc1ccc(S(=O)(=O)N(C)C)cc1NC(=O)C(C)OC(=O)c1ccc2ccccc2n1 (centres undefined) | -4.02% | –
15 | CC(=O)Nc1ccc(NC(=O)c2sc3nc4c(c(-c5ccc(C)cc5)c3c2N)CCC4)cc1 | – | 5.8 µM (active)
16 | CSCCNC(=O)c1ccc2nc(Cc3ccccc3F)oc2c1 | 4.94% | –
17 | CCCOC(=O)c1[nH]c2c(c1C)C(=O)CC(c1cccs1)C2 (centres undefined) | – | 0.206 µM (active)
18 | COc1ccccc1C(CNC(=O)c1cccc(S(=O)(=O)Nc2ccc(F)cc2)c1)N(C)C (centres undefined) | -2.12% | –
19 | COc1ccc(S(=O)(=O)N2CCN(c3cnccn3)CC2)cc1 | 2% | –
20 | COC(=O)c1ccc(CNC(=O)c2ccc(S(=O)(=O)N3CCCCCC3)cc2)cc1 | 3.13% | –
21 | COc1ccc(Cc2nnc(N/N=C/c3ccccc3O)[nH]c2=O)cc1OC | – | 10.3 µM (active)
22 | O=C(COC(=O)c1ccc([N+](=O)[O-])o1)NC12CC3CC(CC(C3)C1)C2 | 2.77% | –
23 | Cc1cc(C)nc(N/N=C/c2ccncc2)n1 | -13.2% | –
24 | CC(=O)c1c(C)[nH]c(C(=O)COC(=O)c2cccs2)c1C | 0.382% | –
25 | CC(=O)Nc1ccc(S(=O)(=O)NCC(=O)OCC(=O)c2ccc[nH]2)cc1 | -5.01% | –

Row | Compound | activity, positive = re-replication | Potency
26 | Cc1ccnc(SCCn2c(Br)nc3c2c(=O)[nH]c(=O)n3C)n1 | -10.4% | –
27 | COc1cc2c(cc1OC)C(Cc1cc(OC)c(OC)cc1[N+](=O)[O-])=NCC2 | 1.19% | –
28 | Cc1csc(SCC(=O)N(c2ccccc2)C(C)C)n1 | 15.8% | –
29 | COc1ccccc1NC(=O)COC(=O)COc1ccccc1F | 4.21% | –
30 | Cc1cc(NC(C)C)n2c(nc3ccccc32)c1C#N | 0.0869% | –
31 | Cc1ccc(S(=O)(=O)NCC(=O)NNC(=O)c2ccc(Br)cc2)cc1C | 5.77% | –
32 | NS(=O)(=O)c1ccc(CNC(=O)c2cccc(S(=O)(=O)N3CCc4ccccc43)c2)cc1 | 2.06% | –
33 | CCN(CC)c1ccc(/C=N/Nc2nc(C)cc(=O)[nH]2)cc1 | 8.42% | –
34 | COc1ccc(OC)c(NC(=O)COC(=O)Cc2ccsc2)c1 | -0.467% | –
35 | CCCc1cc(=O)[nH]c(SCC(=O)Nc2ccc(S(=O)(=O)N3CCCC3)cc2)n1 | 6.91% | –
36 | CCS(=O)(=O)Nc1ccc(C2=NN(C(C)=O)C(c3cccs3)C2)cc1 (centres undefined) | – | 9.2 µM (active)
37 | O=C(N[C@H]1C/C=C\C(c2ccc(F)cc2)N(Cc2ccccc2)C(=O)C1)OCC1c2ccccc2-c2ccccc21 (some centres undefined) | -15% | –
38 | COc1cc(/C=N/O)ccc1OCc1ccc([N+](=O)[O-])cc1 | 10.9% | –
39 | Clc1ccccc1CSc1nnc(-c2ccco2)c(-c2ccco2)n1 | – | 18.4 µM (active)
40 | c1ccc2c(c1)OC1OC2Oc2ccccc21 | -3.33% | –
41 | CCOC(=O)[C@H]1[C@H]2COc3cc(OC)ccc3[C@@H]2N2C(=O)CN(Cc3ccc(Cl)cc3)C(=O)[C@@]12C | -15.2% | –
42 | Cn1nccc1C(=O)NC1CCCc2c1cnn2-c1ccccc1F (centres undefined) | 10.6% | –
43 | O=C(Nc1ccccc1-c1ccccc1)c1ccccc1[N+](=O)[O-] | 17.7% | –
44 | Cc1ccc(-n2c(SCC(=O)NCCC3=CCCCC3)nc3n[nH]c(C)c3c2=N)cc1Cl | – | 16.4 µM (active)
45 | Nc1cc(=O)n(Cc2ccccc2)c(=O)n1Cc1ccccc1 | 4.05% | –
46 | CCc1[nH]nc(C(=O)N2CCCC(CO)(Cc3ccc(F)cc3F)C2)c1C (centres undefined) | 2.62% | –
47 | COc1ccc(C(=O)COC(=O)c2c(C)noc2C)cc1Cl | -7.07% | –
48 | CC(CC(=O)Nc1cc(C(F)(F)F)ccc1Cl)c1ccccc1 (centres undefined) | 28.4% | –
49 | COC(=O)c1ccc(COc2ccc(/C=C/C(=O)c3ccc(OC)c(CSCC(=O)O)c3)cc2OC)cc1 | – | 2.91 µM (active)
50 | O=C(OCc1ccccc1)c1ccc(O)cc1 | 0.461% | –

Row | Compound | activity, positive = re-replication | Potency
51 | CC[C@]12c3[nH]c4cc(CCC(=O)N(C)C)ccc4c3CCN1C(=O)[C@@H](CC(=O)NCc1ccco1)C[C@@H]2C(=O)N1CCN(C(=O)c2ccco2)CC1 | -30.6% | –
52 | COc1cc(/C=C/CNC[C@H]2O[C@@H](n3cnc(C(N)=O)n3)[C@H](O)[C@@H]2O)ccc1O | -3.55% | –
53 | CCC1S/C(=N/N=C/c2ccco2)NC1=O (centres undefined) | 4.53% | –
54 | Cc1nc(Nc2ccccc2C)c2cnn(C)c2n1 | 21.9% | –
55 | OCc1ccc(-c2ccccc2)c(-c2ccccc2)c1 | – | 23.1 µM (active)
56 | CCCCC[C@@H]1C=C(C(=O)O)[C@H](c2ccc(C#N)cc2)N1S(=O)(=O)c1ccc(C)cc1 | -1.83% | –
57 | CCN(C(=O)COC(=O)CCOc1cccc(C)c1)c1c(N)n(Cc2ccccc2)c(=O)[nH]c1=O | 0.756% | –
58 | COc1ccc(CNC(=O)CN2C(=O)c3ccccc3S2(=O)=O)cc1 | -2.69% | –
59 | CCCCCCc1cc2cc(-c3nnc(-c4ccccc4)o3)c(=O)oc2cc1O | – | 1.46 µM (active)
60 | COc1cc(OC)cc(C(=O)NNC(=O)Cc2cccs2)c1 | 6.49% | –
61 | COc1ccc(Cl)cc1NC(=O)CN(C)CC(=O)Nc1ccc2c(c1)OCO2 | 7.09% | –
62 | Cc1ccc(C(C)C)cc1OCCN1CCCC1 | 16% | –
63 | CSc1nc(C)cc(SC(C(C)=O)C(=O)Nc2ccccc2)n1 (centres undefined) | -0.661% | –
64 | Cc1noc(C)c1C(=O)N1CCOCC1 | 1.06% | –
65 | O=C(O)c1ccccc1N=N/C(=N/Nc1cc(S(=O)(=O)O)ccc1O)c1ccccc1 | -5.64% | –
66 | O=C(/C=C/c1cn(-c2ccccc2)nc1-c1ccc2c(c1)OCCO2)NCCCN1CCOCC1 | 10% | –
67 | CCCCNc1nc2c(c(=O)n(C)c(=O)n2C)n1Cc1cccc(OC)c1 | 22.9% | –
68 | COc1ccc(Nc2oc(-c3ccccc3Cl)nc2C#N)cc1 | – | 2.59 µM (active)
69 | Cc1ccc(C(=O)NCC(c2cccs2)N(C)C)cc1S(=O)(=O)N1CCOCC1 (centres undefined) | 26.2% | –
70 | CCCCc1ccc(NS(=O)(=O)c2cccc(C(=O)N3CCCN(C)CC3)c2)cc1 | 23.7% | –
71 | O=C(Cn1cc(C(F)(F)F)ccc1=O)Nc1ccc2c(c1)OCCO2 | 15% | –
72 | COc1ccc(CCC(C)N2CCc3ccccc3C2)cc1 (centres undefined) | -2.26% | –
73 | OCC1(CCc2ccccc2)CCN(Cc2ccc3nsnc3c2)CC1 | -0.27% | –
74 | O=C(O)/C=C/c1cn(-c2ccccc2)nc1-c1cccs1 | -0.193% | –
75 | O=C(c1ccc(Cl)nc1)N1CCN(S(=O)(=O)c2ccc3c(c2)OCCO3)CC1 | -10.9% | –

Row | Compound | activity, positive = re-replication | Potency
76 | CCOC(=O)c1c(-c2ccccc2)csc1NC(=S)NC(=O)c1ccccc1 | 17.7% | –
77 | CCOC(=O)c1c(-c2ccccc2)oc2ccc(OCC(=O)NN)cc12 | 4.39% | –
78 | CCN1CCN(c2cc3nc(C)n(Cc4ccccc4)c(=O)c3cc2NC(=O)c2ccccc2F)CC1 | – | 18.4 µM (active)
79 | CC(=O)Nc1ccc(/C=N/Nc2ccc(C(=O)c3c(C)cc4ccccn34)cc2[N+](=O)[O-])cc1 | -1.8% | –
80 | O=C(NC1CCCCC1)c1ccc2c(=O)n(CC3CCCO3)c(=O)[nH]c2c1 (centres undefined) | -3.05% | –
81 | O=C(NCc1ccccc1)C1=C[C@H](C2CC2)C[C@H](OCc2ccc(CO)cc2)O1 | 2.7% | –
82 | COc1cc(OC)c(C(=O)NNC(=O)c2ccccc2-n2cccc2)cc1OC | 4.63% | –
83 | NC(=O)Nc1ccc(C(=O)OCC(=O)NC2CCCc3ccccc32)cc1 (centres undefined) | 3.28% | –
84 | NC(=O)c1c(NC(=O)c2ccccc2)sc2c1CCCC2 | – | 18.4 µM (active)
85 | COc1ccccc1C1=CC(=O)CCC1 | 4.21% | –
86 | NC(=O)c1ccccc1N(Cc1ccccc1)S(=O)(=O)c1ccccc1 | 8.11% | –
87 | COc1cccc(CC2(CO)CCCN(Cc3ccc(OC(F)F)cc3)C2)c1 (centres undefined) | 11.3% | –
88 | Cc1ccsc1C(=O)NC1CCCCC1C (centres undefined) | 4.61% | –
89 | CCCn1c(C(C)Nc2nc(-c3ccc(C)cc3)cs2)nc2cc(Cl)c(N3CCCCC3)cc21 (centres undefined) | -30.3% | –
90 | Cc1ccc(SC(CC(=O)c2ccc(C(C)(C)C)cc2)C(=O)O)cc1 (centres undefined) | – | 7.31 µM (active)
91 | O=C(O)CCC(=O)N(Cc1ccccc1)Cc1ccccc1 | – | 0.731 µM (active)
92 | Cc1nnc(N/N=C/c2cccs2)[nH]c1=O | -2.78% | –
93 | COc1ccc(N2C(=O)CNC2=S)cc1 | -1.08% | –
94 | COc1ccc(C(C)(C)C)cc1NC(=O)CCN1C(=O)C2CCCCC2C1=O (centres undefined) | 21.3% | –
95 | C#CCOCCOCCOCCNc1nc(N2CCN(C(=O)[C@H](CCCN=C(N)N)n3cc(C(N)[C@@H](C)CC)nn3)CC2)nc(N2CCN(C(=O)[C@H](CO)n3cc([C@@H](N)C(C)C)nn3)CC2)n1 (some centres undefined) | 1.5% | –
96 | Cc1ccc(-n2c(O)c(C=Nc3ccc(S(=O)(=O)Nc4ncccn4)cc3)c3ccccc3c2=O)cc1C | -2.8% | –
97 | CCCCN(CCCC)CC(O)Cn1c2ccccc2c(=O)c2ccccc21 (centres undefined) | – | 18.4 µM (active)
98 | CCOC(=O)N1CCN(C(=O)C2CCN(c3ncnc4c3sc3cccc(F)c34)CC2)CC1 | 4.33% | –
99 | CC1CCCCC1NC(=O)Cn1cnc2c1c(=O)n(C)c(=O)n2C (centres undefined) | -2.1% | –
